Several values for one entry are separate records, joined by “and”; a condition that tells them apart may be missing. Equal entries are not always repeated. Out of some 5,500 compounds screened, about 2,000 (36%) were called active. Another 18% or so got no clear call; they are omitted. Rule as the data show it: active = normalized growth mostly below about 0.91 (no sharp cut-off); inconclusive = no clear call, values can overlap the other calls; inactive = mostly above about 0.92. The list shows a part of the results.
Assay: chemical genetic growth profiling, strain panel (AID 1159580);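 also: tested at 20 µM; growth read once vehicle control cultures reached saturation at 30 °C; 1 = growth at the plate median or of vehicle wells; lower values mean less growth of the strain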
Details: S. cerevisiae deletion strains, growth OD

Measured: normalized growth

O=C(O)c1nc2cc(Cl)c(Cl)cc2[nH]c1=O
inactive: locus YAL013W, strain DEP1, hits give low values 1.02 | locus YAL021C, strain ccr4, hits give low values 0.995 | locus YAL026C, strain drs2, hits give low values 1.03 | locus YAL030W, strain snc1, hits give low values 1.01 | locus YBL061C, strain skt5, hits give low values 1.01 | locus YBR009C, strain hhf1, hits give low values 1.04 | locus YBR021W, strain FUR4, hits give low values 1.02 | locus YBR023C, strain chs3, hits give low values 1.03 | locus YBR171W, strain sec66, hits give low values 1.04 | locus YBR229C, strain ROT2, hits give low values 1.01 | locus YBR231C, strain swc5, hits give low values 1.02 | locus YBR279W, strain paf1, hits give low values 1.01 | locus YCL011C, strain gbp2, hits give low values 1.02 | locus YCL016C, strain dcc1, hits give low values 1.01 | locus YCL029C, strain bik1, hits give low values 0.99 | locus YCL061C, strain MRC1, hits give low values 1.03 | locus YCL069W, strain vba3, hits give low values 1.01 | locus YCR088W, strain abp1, hits give low values 1.01 | locus YDL005C, strain med2, hits give low values 1.02 | locus YDL035C, strain GPR1, hits give low values 1.01 | locus YDL040C, strain nat1, hits give low values 0.995 | locus YDL074C, strain BRE1, hits give low values 1.03 | locus YDL101C, strain DUN1, hits give low values 1.02 | locus YDL134C, strain PPH21, hits give low values 1 | locus YDL185W, strain tfp1, hits give low values 0.956 | locus YDL192W, strain arf1, hits give low values 0.993 | locus YDR001C, strain nth1, hits give low values 1.01 | locus YDR069C, strain doa4, hits give low values 1.04 | locus YDR101C, strain arx1, hits give low values 1.01 | locus YDR137W, strain rgp1, hits give low values 0.974 | locus YDR150W, strain NUM1, hits give low values 0.978 | locus YDR159W, strain sac3, hits give low values 1.01 | locus YDR162C, strain NBP2, hits give low values 1.03 | locus YDR195W, strain ref2 1.04 | locus YDR297W, strain sur2, hits give low values 1.01 | locus YDR318W, strain mcm21, hits give low values 0.994 | locus YDR334W, strain swr1, hits give low values 1.02 | locus YDR335W, strain msn5, hits give low values 1.02 | locus YDR388W, hits give low values 1.01 | locus YDR392W, strain spt3, hits give low values 0.968 | locus YDR502C, strain sam2, hits give low values 1.01 | locus YEL003W, strain gim4, hits give low values 1.03 | locus YEL037C, strain rad23, hits give low values 1.02 | locus YEL061C, strain CIN8 (second series), hits give low values 1.02 | locus YEL061C, strain CIN8, hits give low values 0.998 | locus YER015W, strain faa2, hits give low values 1.01 | locus YER016W, strain bim1, hits give low values 1.01 | locus YER110C, hits give low values 0.992 | locus YER111C, strain swi4, hits give low values 1.03 | locus YER155C, strain BEM2 (second series), hits give low values 1.03 | locus YER155C, strain BEM2, hits give low values 0.996 | locus YER167W, strain BCK2, hits give low values 1 | locus YFR010W, strain ubp6, hits give low values 1.03 | locus YGL078C, strain dbp3, hits give low values 0.992 | locus YGL086W, strain mad1, hits give low values 0.979 | locus YGL167C, strain pmr1, hits give low values 1.01 | locus YGL173C, strain kem1, hits give low values 1.02 | locus YGL227W, strain vid30, hits give low values 1.02 | locus YGL240W, strain doc1, hits give low values 1.03 | locus YGL248W, strain PDE1, hits give low values 1.01 | locus YGL253W, strain hxk2, hits give low values 1.03 | locus YGR078C, strain PAC10, hits give low values 1.03 | locus YGR135W, strain pre9, hits give low values 1.02 | locus YGR229C, strain SMI1, hits give low values 1.07 | locus YGR252W, strain gcn5, hits give low values 1 | locus YHR013C, strain ard1, hits give low values 0.994 | locus YHR027C, strain rpn1, hits give low values 1.02 | locus YHR030C, strain SLT2, hits give low values 0.995 and 0.994 | locus YHR079C, strain IRE1 (second series), hits give low values 0.997 | locus YHR079C, strain IRE1, hits give low values 0.999 | locus YHR094C, strain hxt1, hits give low values 0.983 | locus YHR129C, strain ARP1, hits give low values 1.01 | locus YHR142W, strain chs7, hits give low values 0.984 | locus YHR200W, strain rpn10, hits give low values 0.99 | locus YIL066C, strain RNR3, hits give low values 1 | locus YIL073C, strain SPO22, hits give low values 0.946 | locus YIR030C, strain dcg1, hits give low values 0.992 | locus YJL092W, strain hpr5, hits give low values 1.02 | locus YJL095W, strain BCK1 (second series), hits give low values 1 | locus YJL095W, strain BCK1, hits give low values 1.05 and 0.986 | locus YJL115W, strain asf1, hits give low values 1.02 | locus YJL129C, strain trk1, hits give low values 1.01 | locus YJL134W, strain LCB3, hits give low values 0.994 | locus YJL154C, strain vps35, hits give low values 1 | locus YJL164C, strain tpk1, hits give low values 0.999 | locus YJL166W, strain qcr8, hits give low values 1.02 | locus YJL168C, strain set2, hits give low values 1.01 | locus YJL187C, strain SWE1 (second series), hits give low values 1.01 | locus YJL187C, strain SWE1, hits give low values 1.02 | locus YJR043C, strain POL32, hits give low values 1.02 | locus YJR066W, strain TOR1, hits give low values 0.985
